# Several values for one entry are separate records, joined by “and”; a condition that tells them apart may be missing. Equal entries are not always repeated. Results filed as inconclusive are left out. Some compounds were tested as several samples or in several runs, with calls that do not always agree. Activity calls are given as the source filed them. How the source made its calls, unless noted: active means hit-call score of the fitted dose curve at least 0.9, where 1 is the maximum; inactive means score below 0.9.
# Tests used:
# [1] = target: Bile acid receptor (Homo sapiens) (UniProt Q96RI1); experiment: ATG_FXR_TRANS: Attagene TRANS-FACTORIAL HepG2 Assay for Farnesoid X Receptor (FXR) (AID 2282979; active means hit-call score of the fitted dose curve at least 0.9, where 1 is the maximum;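 further: hits raise reporter mRNA above DMSO so AC50 marks FXR activation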); settings: HepG2 Attagene TRANS FXR-GAL4 reporter transcription
# Bile acid receptor (Homo sapiens), sequence (Q96RI1 whole entry, looked up, the tested form may be a part): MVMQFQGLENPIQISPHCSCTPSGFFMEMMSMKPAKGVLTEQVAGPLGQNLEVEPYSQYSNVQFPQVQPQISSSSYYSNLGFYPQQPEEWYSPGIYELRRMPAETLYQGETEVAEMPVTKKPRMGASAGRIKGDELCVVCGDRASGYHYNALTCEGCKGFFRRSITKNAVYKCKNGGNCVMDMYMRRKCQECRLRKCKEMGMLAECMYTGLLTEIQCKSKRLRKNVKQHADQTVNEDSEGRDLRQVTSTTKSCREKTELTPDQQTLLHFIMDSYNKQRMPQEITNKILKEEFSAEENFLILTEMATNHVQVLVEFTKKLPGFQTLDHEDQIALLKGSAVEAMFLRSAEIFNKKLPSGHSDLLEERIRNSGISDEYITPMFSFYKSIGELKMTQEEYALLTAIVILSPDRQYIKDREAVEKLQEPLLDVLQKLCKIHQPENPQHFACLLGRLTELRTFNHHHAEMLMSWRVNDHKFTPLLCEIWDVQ
# Method in brief: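 Transient transfection of HepG2 with multiplexed GAL4-UAS reporter units; exogenous FXR-GAL4 chimera. Dose 24 h → TriZol RNA → oligo(dT) RT → PCR, 6-FAM primer extension, HpaI cut → CE. Gain vs DMSO.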
# [2] = target: Oxysterols receptor LXR-alpha (Homo sapiens) (UniProt Q13133); experiment: ATG_LXRa_TRANS: Attagene TRANS-FACTORIAL HepG2 Assay for human Liver X Receptor alpha (LXRa) (AID 2282980; active means hit-call score of the fitted dose curve at least 0.9, where 1 is the maximum); settings: HepG2 Attagene TRANS reporter, LXRa transactivation
# Oxysterols receptor LXR-alpha (Homo sapiens), sequence (Q13133 whole entry, looked up, the tested form may be a part): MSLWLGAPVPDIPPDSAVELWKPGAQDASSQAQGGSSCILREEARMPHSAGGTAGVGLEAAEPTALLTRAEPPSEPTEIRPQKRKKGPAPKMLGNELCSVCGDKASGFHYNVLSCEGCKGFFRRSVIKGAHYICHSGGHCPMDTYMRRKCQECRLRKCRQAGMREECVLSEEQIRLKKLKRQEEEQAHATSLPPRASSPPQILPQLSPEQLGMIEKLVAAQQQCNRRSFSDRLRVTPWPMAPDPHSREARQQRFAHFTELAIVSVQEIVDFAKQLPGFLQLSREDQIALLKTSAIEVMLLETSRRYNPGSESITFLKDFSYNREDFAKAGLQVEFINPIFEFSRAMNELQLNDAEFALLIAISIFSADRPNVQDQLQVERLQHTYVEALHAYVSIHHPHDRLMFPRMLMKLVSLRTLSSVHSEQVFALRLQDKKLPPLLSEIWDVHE
# Method in brief: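 Transfect HepG2 with GAL4-UAS multiplex reporter constructs (TRANS format, chimeric receptor-GAL4); treat 24 h; extract RNA, reverse-transcribe, PCR-amplify, FAM-label, HpaI-digest; resolve fragments by capillary electrophoresis. Upward response vs DMSO.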
# [3] = target: Oxysterols receptor LXR-beta (Homo sapiens) (UniProt P55055); experiment: ATG_LXRb_TRANS: Attagene TRANS-FACTORIAL HepG2 Assay for human Liver X Receptor beta (LXRb) (AID 2282981; active means hit-call score of the fitted dose curve at least 0.9, where 1 is the maximum); settings: HepG2 Attagene TRANS GAL4-LXRb reporter, mRNA
# Oxysterols receptor LXR-beta (Homo sapiens), sequence (P55055 whole entry, looked up, the tested form may be a part): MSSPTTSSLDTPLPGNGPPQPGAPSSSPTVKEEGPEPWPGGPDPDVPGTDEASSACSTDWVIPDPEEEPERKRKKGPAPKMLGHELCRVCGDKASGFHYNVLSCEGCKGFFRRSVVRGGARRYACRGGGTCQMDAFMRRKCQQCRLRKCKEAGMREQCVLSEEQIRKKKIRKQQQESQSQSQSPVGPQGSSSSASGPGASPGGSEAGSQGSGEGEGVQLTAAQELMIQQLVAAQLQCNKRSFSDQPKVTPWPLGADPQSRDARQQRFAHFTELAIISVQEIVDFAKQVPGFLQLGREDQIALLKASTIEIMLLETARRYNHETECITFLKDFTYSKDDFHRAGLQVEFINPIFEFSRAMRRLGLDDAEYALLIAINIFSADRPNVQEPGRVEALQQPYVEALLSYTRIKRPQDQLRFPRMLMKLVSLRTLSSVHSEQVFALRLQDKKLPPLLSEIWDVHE
# Method in brief: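 Cells: HepG2, transiently transfected with GAL4-UAS reporter units plus LXRb-Gal4 fusion. Treatment: 24 h. Detection: reporter mRNA by RT-PCR, 6-FAM labelling, HpaI digestion, capillary electrophoresis.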
# [4] = target: Hepatocyte nuclear factor 4-alpha (Homo sapiens) (UniProt P41235); experiment: ATG_HNF4a_TRANS: Attagene TRANS-FACTORIAL HepG2 Assay for human Hepatocyte Nuclear Factor 4 alpha (HNF4a) (AID 2282982; active means hit-call score of the fitted dose curve at least 0.9, where 1 is the maximum); settings: HepG2 HNF4a transactivation reporter, mRNA readout
# Hepatocyte nuclear factor 4-alpha (Homo sapiens), sequence (P41235 whole entry, looked up): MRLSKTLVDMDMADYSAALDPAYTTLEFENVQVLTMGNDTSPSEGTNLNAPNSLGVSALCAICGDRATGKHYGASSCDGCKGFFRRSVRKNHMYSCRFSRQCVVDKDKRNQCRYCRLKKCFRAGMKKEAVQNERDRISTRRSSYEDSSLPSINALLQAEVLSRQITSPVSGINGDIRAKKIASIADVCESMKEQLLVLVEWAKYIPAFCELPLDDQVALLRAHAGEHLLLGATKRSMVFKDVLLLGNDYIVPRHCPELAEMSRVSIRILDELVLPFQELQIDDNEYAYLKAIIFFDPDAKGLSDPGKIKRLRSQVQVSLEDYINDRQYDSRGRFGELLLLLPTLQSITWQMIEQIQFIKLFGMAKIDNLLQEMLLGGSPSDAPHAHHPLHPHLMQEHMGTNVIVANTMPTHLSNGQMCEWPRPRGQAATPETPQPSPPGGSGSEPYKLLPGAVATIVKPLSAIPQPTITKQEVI
# Method in brief: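 Transfected HepG2 reporter cells are dosed for 24 h; reporter RNA is reverse-transcribed, amplified, fluorescently labelled and HpaI-digested before CE sizing. Positive-direction fit against DMSO.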
# [5] = ATG_M_06_TRANS: Attagene TRANS-FACTORIAL HepG2 Assay for M06 Transcription Factor (Internal Marker) (AID 2282983; active means hit-call score of the fitted dose curve at least 0.9, where 1 is the maximum); settings: HepG2 Attagene TRANS M06 internal marker reporter
# Method in brief: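 Transfect HepG2 with MRTUs → dose compounds 24 h → isolate RNA, oligo(dT) RT → PCR with reporter primers → 6-FAM primer extension → HpaI digest → CE fragment analysis. Positive direction vs DMSO.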
# [6] = ATG_M_32_TRANS: Attagene TRANS-FACTORIAL HepG2 Assay for M32 Transcription Factor (Internal Marker) (AID 2282984; active means hit-call score of the fitted dose curve at least 0.9, where 1 is the maximum;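 further: transcript level of a background control reporter unit measured by RT-PCR and capillary electrophoresis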); settings: HepG2 Attagene TRANS M32 internal marker reporter
# Method in brief: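 Using transiently transfected HepG2 cells exposed to test chemicals for 24 h, reporter transcripts are converted to labelled cDNA fragments and quantified by capillary electrophoresis. DMSO defines the activity baseline.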
# [7] = target: Nuclear receptor subfamily 4 group A member 2 (Homo sapiens) (UniProt P43354); experiment: ATG_NURR1_TRANS: Attagene TRANS-FACTORIAL HepG2 Assay for human Nuclear Receptor Related Protein 1 (NURR1) (AID 2282985; active means hit-call score of the fitted dose curve at least 0.9, where 1 is the maximum); settings: HepG2 Attagene TRANS reporter, mRNA readout
# Nuclear receptor subfamily 4 group A member 2 (Homo sapiens), sequence (P43354 whole entry, looked up): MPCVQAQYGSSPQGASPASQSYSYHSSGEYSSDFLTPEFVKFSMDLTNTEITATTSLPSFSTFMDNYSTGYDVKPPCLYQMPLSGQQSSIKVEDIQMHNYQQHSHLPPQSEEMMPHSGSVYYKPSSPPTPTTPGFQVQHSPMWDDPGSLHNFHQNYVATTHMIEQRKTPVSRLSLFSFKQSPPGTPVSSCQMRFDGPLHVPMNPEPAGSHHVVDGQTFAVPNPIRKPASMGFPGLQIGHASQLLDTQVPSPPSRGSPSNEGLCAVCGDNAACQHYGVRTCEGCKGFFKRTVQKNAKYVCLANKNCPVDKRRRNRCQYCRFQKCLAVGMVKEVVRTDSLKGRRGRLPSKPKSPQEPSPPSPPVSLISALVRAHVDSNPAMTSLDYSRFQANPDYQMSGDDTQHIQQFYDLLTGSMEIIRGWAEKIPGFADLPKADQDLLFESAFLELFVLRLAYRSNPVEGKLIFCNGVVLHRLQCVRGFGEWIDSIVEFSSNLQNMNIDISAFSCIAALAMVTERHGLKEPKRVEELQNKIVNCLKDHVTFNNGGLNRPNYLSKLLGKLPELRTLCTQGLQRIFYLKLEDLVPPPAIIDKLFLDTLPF
# Method in brief: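 Cells: HepG2, transiently transfected. Exposure: 24 h. Detection: fluorescence of labelled RT-PCR products separated by capillary electrophoresis; upward fit versus DMSO.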
# [8] = target: Transcriptional activator Myb (Homo sapiens) (UniProt P10242); experiment: ATG_Myb_CIS: Attagene CIS-FACTORIAL HepG2 Assay for human Myeloblastosis (Myb) Proto-Oncogene Transcription Factor (AID 2282986); settings: HepG2 Attagene CIS-FACTORIAL Myb reporter transcription; actives raise or lower the signal
# Transcriptional activator Myb (Homo sapiens), sequence (P10242 whole entry, looked up): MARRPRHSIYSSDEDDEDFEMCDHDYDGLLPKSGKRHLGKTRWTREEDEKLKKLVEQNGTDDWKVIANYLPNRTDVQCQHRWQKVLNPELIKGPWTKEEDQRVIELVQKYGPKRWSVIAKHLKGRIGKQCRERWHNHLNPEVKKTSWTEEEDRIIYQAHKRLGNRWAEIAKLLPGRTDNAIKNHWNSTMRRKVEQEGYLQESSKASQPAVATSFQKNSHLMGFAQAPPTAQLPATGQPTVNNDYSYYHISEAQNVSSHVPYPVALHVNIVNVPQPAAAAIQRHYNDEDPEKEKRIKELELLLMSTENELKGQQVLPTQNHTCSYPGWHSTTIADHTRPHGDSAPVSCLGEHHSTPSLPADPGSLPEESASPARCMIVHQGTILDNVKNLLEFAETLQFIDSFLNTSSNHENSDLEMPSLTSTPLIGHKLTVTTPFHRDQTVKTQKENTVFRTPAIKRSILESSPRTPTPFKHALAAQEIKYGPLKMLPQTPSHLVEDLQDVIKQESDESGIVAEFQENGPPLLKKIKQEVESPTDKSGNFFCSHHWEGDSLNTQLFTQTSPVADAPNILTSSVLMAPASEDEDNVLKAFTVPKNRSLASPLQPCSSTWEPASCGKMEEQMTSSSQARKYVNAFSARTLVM
# Method in brief: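 Reporter mRNA is quantified by RT-PCR and capillary electrophoresis 24 h after dosing HepG2 cells transfected with cis-regulated reporter units, which track endogenous transcription factor activity. Gain and loss of signal are fitted versus DMSO baseline.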
# [9] = target: Nuclear respiratory factor 1 (Homo sapiens) (UniProt Q16656); experiment: ATG_NRF1_CIS: Attagene CIS-FACTORIAL HepG2 Assay for human Nuclear Respiratory Factor 1 (NRF1) Orphan Gene (AID 2282987); settings: HepG2 NRF1 cis-element reporter, Attagene multiplex; actives raise or lower the signal
# Nuclear respiratory factor 1 (Homo sapiens), sequence (Q16656 whole entry, looked up): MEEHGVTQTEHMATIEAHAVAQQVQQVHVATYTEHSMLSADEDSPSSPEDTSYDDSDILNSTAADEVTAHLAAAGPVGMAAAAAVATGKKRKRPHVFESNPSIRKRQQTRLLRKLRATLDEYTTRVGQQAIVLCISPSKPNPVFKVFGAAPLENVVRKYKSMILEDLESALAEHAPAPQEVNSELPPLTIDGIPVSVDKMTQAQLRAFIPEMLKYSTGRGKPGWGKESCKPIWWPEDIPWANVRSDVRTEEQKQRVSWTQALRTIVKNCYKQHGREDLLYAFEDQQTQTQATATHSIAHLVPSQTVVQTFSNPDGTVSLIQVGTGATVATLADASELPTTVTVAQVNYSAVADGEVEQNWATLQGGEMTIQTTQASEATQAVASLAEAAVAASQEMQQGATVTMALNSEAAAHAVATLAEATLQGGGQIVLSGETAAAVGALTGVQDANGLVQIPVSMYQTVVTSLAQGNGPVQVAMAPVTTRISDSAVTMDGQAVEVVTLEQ
# Method in brief: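 Endogenous NRF1-driven reporter transcription in transfected HepG2 cells after 24 h treatment. Readout: RT-PCR products, 6-FAM labelled and resolved by capillary electrophoresis; changes fitted both directions relative to DMSO.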
# [10] = ATG_NFI_CIS: Attagene CIS-FACTORIAL HepG2 Assay for human Nuclear Factor I (NFI) (AID 2282989); settings: HepG2 cis-regulatory reporter, NFI response element transcription; actives raise or lower the signal
# Method in brief: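 HepG2, transient MRTU, 24 h exposure; RNA→cDNA→PCR→FAM label→HpaI→CE fluorescence. Bidirectional fit, DMSO = baseline.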
# [11] = target: Myc proto-oncogene protein (Homo sapiens) (UniProt P01106); experiment: ATG_Myc_CIS: Attagene CIS-FACTORIAL HepG2 Assay for human Myelocytomatosis (Myc) Proto-Oncogene Transcription Factor (AID 2282990); settings: HepG2, Attagene cis-reporter transcription factor activity; actives raise or lower the signal
# Myc proto-oncogene protein (Homo sapiens), sequence (P01106 whole entry, looked up): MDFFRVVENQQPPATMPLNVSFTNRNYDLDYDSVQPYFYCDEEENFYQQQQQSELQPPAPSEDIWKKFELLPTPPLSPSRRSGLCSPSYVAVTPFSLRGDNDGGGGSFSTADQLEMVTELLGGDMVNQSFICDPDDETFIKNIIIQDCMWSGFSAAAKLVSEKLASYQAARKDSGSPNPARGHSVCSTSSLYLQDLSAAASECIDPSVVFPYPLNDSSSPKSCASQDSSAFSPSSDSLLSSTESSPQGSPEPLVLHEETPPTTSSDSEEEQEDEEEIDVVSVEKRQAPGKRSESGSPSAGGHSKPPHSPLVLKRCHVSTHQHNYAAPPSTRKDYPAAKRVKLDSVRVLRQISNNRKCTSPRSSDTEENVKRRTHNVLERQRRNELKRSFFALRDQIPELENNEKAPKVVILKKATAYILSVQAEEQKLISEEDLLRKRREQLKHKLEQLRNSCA
# Method in brief: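 HepG2, transient MRTU transfection (cis promoters, endogenous TFs); 24 h dosing; TriZol RNA → oligo(dT) RT → PCR → 6-FAM primer extension → HpaI cut → CE. Bidirectional fit vs DMSO.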
# [12] = ATG_NF_kB_CIS: Attagene CIS-FACTORIAL HepG2 Assay for human Nuclear Factor Kappa B (NF-kB) (AID 2282991); settings: HepG2 Attagene cis-factorial NF-kB reporter mRNA; actives raise or lower the signal
# Method in brief: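 Readout is reporter transcript level, gain or loss versus DMSO, measured 24 h post-dose via RT-PCR, fluorescent labelling and capillary electrophoresis. Human HepG2 liver cells carried transiently transfected CIS reporter constructs reflecting endogenous factors.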
# [13] = ATG_NRF2_ARE_CIS: Attagene CIS-FACTORIAL HepG2 Assay for human Nuclear Factor Erythroid 2 Related Factor 2 (NFR2) response to Antioxidant Response Elements (ARE) (AID 2282992); settings: HepG2 Attagene ARE/NRF2 reporter, transcription factor activity; actives raise or lower the signal;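 on AC50: reporter mRNA level measured by RT-PCR and capillary electrophoresis fluorescence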
# Method in brief: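 Transient MRTU transfection of HepG2; 24 h compound exposure; TriZol RNA, RT with oligo(dT), PCR, 6-FAM primer extension, HpaI cut, CE. Bidirectional fit vs DMSO.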
# [14] = ATG_Oct_MLP_CIS: Attagene CIS-FACTORIAL HepG2 Assay for human Octamer-Binding Transcription Factor (Oct) (AID 2282993); settings: HepG2 Attagene cis-factorial Oct reporter, mRNA; actives raise or lower the signal
# Method in brief: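 Multiplexed cis-reporter assay in human liver HepG2 cells, 24 h incubation. Reporter RNA amplified and labelled, then resolved by capillary electrophoresis; DMSO serves as negative control and baseline.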
# [15] = target: Cellular tumor antigen p53 (Homo sapiens) (UniProt P04637); experiment: ATG_p53_CIS: Attagene CIS-FACTORIAL HepG2 Assay for human p53 Transcription Factor (AID 2282994); settings: HepG2 p53 cis-element reporter, Attagene mRNA; actives raise or lower the signal
# Cellular tumor antigen p53 (Homo sapiens), sequence (P04637 whole entry, looked up): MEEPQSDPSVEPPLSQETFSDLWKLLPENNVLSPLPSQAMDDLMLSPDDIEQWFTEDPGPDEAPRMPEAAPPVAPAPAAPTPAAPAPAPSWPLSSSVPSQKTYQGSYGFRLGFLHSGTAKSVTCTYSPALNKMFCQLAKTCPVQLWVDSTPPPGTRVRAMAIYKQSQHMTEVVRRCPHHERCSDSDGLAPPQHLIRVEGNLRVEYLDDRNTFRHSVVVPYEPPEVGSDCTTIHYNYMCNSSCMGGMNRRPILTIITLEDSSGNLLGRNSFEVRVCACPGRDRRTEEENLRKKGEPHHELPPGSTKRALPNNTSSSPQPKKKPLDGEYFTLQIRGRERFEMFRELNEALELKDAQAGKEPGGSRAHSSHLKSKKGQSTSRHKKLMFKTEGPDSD
# Method in brief: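 HepG2, transient MRTU transfection (cis promoter elements, endogenous TFs); 24 h dosing; RNA isolation, RT-PCR, 6-FAM primer extension, HpaI digest, CE fluorescence; bidirectional fit vs DMSO.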
# [16] = BSK_3C_uPAR: BioMAP Diversity Plus: 3C Assay for Urokinase-type plasminogen activator receptor (uPAR) Biomarker Activity (AID 2282998); settings: BioMAP 3C HUVEC, uPAR biomarker ELISA; actives raise or lower the signal
# Method in brief: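 Dose primary human umbilical vein endothelial cells, incubate 24 h, measure cell-surface uPAR by ELISA, then fit the signal in both directions against the DMSO negative control.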
# [17] = BSK_3C_VCAM1: BioMAP Diversity Plus: 3C Assay for Vascular cell adhesion molecule 1 (VCAM1) Biomarker Activity (AID 2282999); settings: BioMAP 3C HUVEC, VCAM1 ELISA, cytokine-stimulated; actives raise or lower the signal
# Method in brief: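 Endothelial cells from human umbilical vein are treated with test chemical. At 24 h, VCAM-1 is measured by ELISA, and responses in either direction are fitted relative to DMSO.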
# [18] = BSK_4H_Eotaxin3: BioMAP Diversity Plus: 4H Assay for Eotaxin 3 Biomarker Activity (AID 2283000); settings: primary human endothelial cells (HUVEC); actives raise or lower the signal;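 on outcome: CCL26 protein level quantified by ELISA in parallel with SRB cytotoxicity check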
# Method in brief: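 Chemicals were added to human umbilical vein endothelium cultures, and Eotaxin-3 was quantified by ELISA at 24 h. Values were derived by bidirectional fitting with DMSO serving as negative control and activity baseline.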
# [19] = target: human Peroxisome Proliferator-activated Receptor alpha (PPARa), PPARA (gene 5465) (UniProt Q07869); experiment: ATG_PPARa_TRANS: Attagene TRANS-FACTORIAL HepG2 Assay for human Peroxisome Proliferator-activated Receptor alpha (PPARa) (AID 2283001; active means hit-call score of the fitted dose curve at least 0.9, where 1 is the maximum;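 on AC50: potency for gain of reporter signal over DMSO so agonist or activator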)
# human Peroxisome Proliferator-activated Receptor alpha (PPARa), PPARA (gene 5465), sequence (Q07869 whole entry, looked up, the tested form may be a part): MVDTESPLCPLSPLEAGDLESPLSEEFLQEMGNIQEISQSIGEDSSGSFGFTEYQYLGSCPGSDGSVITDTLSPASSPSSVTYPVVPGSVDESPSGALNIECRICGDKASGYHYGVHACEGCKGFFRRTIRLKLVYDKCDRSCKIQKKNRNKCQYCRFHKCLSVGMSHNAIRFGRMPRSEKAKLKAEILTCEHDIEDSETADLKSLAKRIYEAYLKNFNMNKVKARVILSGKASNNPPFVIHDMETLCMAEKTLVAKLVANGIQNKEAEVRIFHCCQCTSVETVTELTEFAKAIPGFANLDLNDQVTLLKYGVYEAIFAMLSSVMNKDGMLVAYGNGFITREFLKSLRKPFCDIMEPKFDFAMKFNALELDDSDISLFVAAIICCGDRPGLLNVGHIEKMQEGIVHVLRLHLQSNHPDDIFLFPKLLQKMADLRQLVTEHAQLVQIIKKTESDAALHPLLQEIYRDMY
# Method in brief: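 Reporter transcripts from GAL4-UAS units in transfected HepG2 were quantified 24 h after dosing. Detection used reverse transcription, PCR, fluorescent primer extension and capillary electrophoresis, with DMSO as baseline.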
# [20] = BSK_3C_TissueFactor: BioMAP Diversity Plus: 3C Assay for Tissue Factor Biomarker Activity (AID 2282997); settings: BioMAP 3C HUVEC, tissue factor biomarker readout; actives raise or lower the signal
# Method in brief: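 ELISA read-out of Tissue Factor levels on human umbilical vein endothelium collected 24 h after chemical dosing. Gain or loss of signal was fitted relative to DMSO.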
smiles,measurement,setting,value
COC(=O)C(C)Oc1ccc(Oc2ccc(Cl)cc2Cl)cc1 (configuration not stated),outcome,[1],inactive
same,outcome,[2],inactive
same,outcome,[3],inactive
same,outcome,[4],inactive
same,outcome,[5],inactive
same,outcome,[6],inactive
same,outcome,[7],inactive
same,outcome,[8],inactive
same,outcome,[9],inactive
same,outcome,[10],inactive
same,outcome,[11],inactive
same,outcome,[12],inactive
same,outcome,[13],inactive
same,outcome,[14],inactive
same,outcome,[15],inactive
same,AC50,[16],25.7 µM (active) and 20 µM (active) and 13.3 µM (active)
same,outcome,[17],inactive
same,AC50,[18],26.5 µM (active)
same,outcome,[18],inactive
same,AC50,[19],17.4 µM (active) and 17.6 µM (active) and 17.2 µM (active)
CC1=C(C(=O)Nc2ccccc2)SCCO1,outcome,[1],inactive
same,outcome,[3],inactive
same,outcome,[5],inactive
same,outcome,[6],inactive
same,outcome,[8],inactive
same,outcome,[9],inactive
same,outcome,[10],inactive
same,outcome,[11],inactive
same,AC50,[13],16.6 µM (active)
same,outcome,[14],inactive
same,outcome,[15],inactive
same,outcome,[16],inactive
same,outcome,[17],inactive
same,outcome,[18],inactive
same,outcome,[19],inactive
CCCCNC(=O)n1c(NC(=O)OC)nc2ccccc21,outcome,[2],inactive
same,outcome,[3],inactive
same,outcome,[4],inactive
same,outcome,[5],inactive
same,outcome,[8],inactive
same,outcome,[9],inactive
same,outcome,[10],inactive
same,outcome,[11],inactive
same,outcome,[12],inactive
same,outcome,[13],inactive
same,outcome,[14],inactive
same,outcome,[15],inactive
same,AC50,[16],6.89 µM (active)
same,outcome,[17],inactive
same,outcome,[18],inactive
same,outcome,[19],inactive
CCOc1cc(Oc2ccc(C(F)(F)F)cc2Cl)ccc1[N+](=O)[O-],outcome,[5],inactive
same,outcome,[8],inactive
same,outcome,[9],inactive
same,outcome,[10],inactive
same,AC50,[11],30.3 µM (active)
same,outcome,[12],inactive
same,AC50,[13],13.7 µM (active)
same,AC50,[14],13.7 µM (active)
same,outcome,[15],inactive
same,outcome,[20],inactive
same,outcome,[16],inactive
same,outcome,[17],inactive
same,outcome,[18],inactive
Oc1ccccc1-c1ccccc1,outcome,[3],inactive
same,outcome,[4],inactive
same,outcome,[5],inactive
same,outcome,[6],inactive
same,outcome,[7],inactive
same,outcome,[8],inactive
same,outcome,[9],inactive
same,outcome,[10],inactive
same,AC50,[11],50 µM (active)
same,outcome,[11],inactive
same,AC50,[13],32.7 µM (active) and 26.2 µM (active)
same,AC50,[14],50 µM (active)
same,outcome,[14],inactive
same,outcome,[15],inactive
same,outcome,[16],inactive
same,outcome,[17],inactive
same,outcome,[18],inactive
same,outcome,[19],inactive
CC(Oc1ccc(Cl)cc1Cl)C(=O)O (configuration not stated),outcome,[3],inactive
same,outcome,[4],inactive
same,outcome,[8],inactive
same,outcome,[9],inactive
same,outcome,[10],inactive
same,outcome,[11],inactive
same,outcome,[12],inactive
same,outcome,[13],inactive
same,outcome,[14],inactive
same,outcome,[15],inactive
same,outcome,[16],inactive
same,outcome,[17],inactive
same,outcome,[18],inactive
same,outcome,[19],inactive
CCc1nn(C)c(C(=O)NCc2ccc(C(C)(C)C)cc2)c1Cl,AC50,[2],0.258 µM (active)
same,AC50,[3],0.343 µM (active)
same,outcome,[4],inactive
same,outcome,[5],inactive
same,outcome,[8],inactive
same,outcome,[9],inactive
same,AC50,[10],0.353 µM (active)
same,outcome,[11],inactive
same,AC50,[12],0.709 µM (active)
same,AC50,[13],0.214 µM (active)
same,AC50,[14],0.397 µM (active)
same,AC50,[15],1.9 µM (active)
same,AC50,[16],26.7 µM (active)
same,AC50,[17],31.8 µM (active)
same,AC50,[18],27.1 µM (active)
same,outcome,[19],inactive
C=CCC1=C(C)[C@@H](OC(=O)[C@@H]2[C@@H](C=C(C)C)C2(C)C)CC1=O,outcome,[3],inactive
same,outcome,[4],inactive
same,outcome,[5],inactive
same,outcome,[8],inactive
same,outcome,[9],inactive
same,outcome,[10],inactive
same,outcome,[11],inactive
same,outcome,[12],inactive
same,AC50,[13],2.64 µM (active)
same,AC50,[14],9.45 µM (active)
same,outcome,[15],inactive
same,AC50,[16],36.6 µM (active)
same,AC50,[17],30.3 µM (active)
same,AC50,[18],32.1 µM (active)
same,outcome,[19],inactive
